According to article PMC12136788:
Where a chain is given by its changes, count along the chain named. In all, about 5,800 sequences were measured (“enrichment r”: median about 0.54, highest 2% from about 16 on). What follows is part of a selection rich in the highest values, with near analogues and random picks from the rest.

B1: ENSG00000107863:be:win_3301|CDS|ENSG00000107863|bound_else_gene|NA|bound_elsewhere_windowed (ssRNA)
RNA: GGGAGUUCUACAGUCCGACGAUCAAGGAAGAGUCGGAAAGGAAACUUCUCAGUAAAGAUGAUACCAGUCCCCCAAAAGACAAAGGCACAUGGAGAAAAGGCAUUCCAAGUAUCAUGAGAAAGACAUUUGAGAAAAAGCCAACUCAACAGAGGAUUGAGCAUCA
B2: ENSG00000136451:be:win_2301|3pUTR|ENSG00000136451|bound_else_gene|NA|bound_elsewhere_windowed (ssRNA)
RNA: GGGAGUUCUACAGUCCGACGAUCAAAAAUCUACAAAUUGUGUUUUGCUAAGAAAAGCCUCAACUGACAGAGGAGAAGUCAAGUGUGUGGACAGGCAAGCUCCUAAUAAACAGAGUCCAGUGGGAUUCCUAUUUAGGAGCCAAGCAACAGAGGAUUGAGCAUCA
B3: chr10:123166816:123166917:+|3pUTR|ENSG00000154473|unk|FALSE|unique (ssRNA)
RNA: GGGAGUUCUACAGUCCGACGAUCAAAAACUUAAAGGUAUAUUAGCAGGUUAGCCUUUGUUCUGUGGGAGAUCCAGGCCUUGUUAGAAGGACCAAGGCCAGAAUGCCCAGUUUAGCCUUAGCAUUCAAACCCUUCAUUGUUUUUCAACAGAGGAUUGAGCAUCA
B4: chr12:48653210:48654175:-|three_prime_utr|ENSG00000139620|control|control|control (ssRNA)
RNA: GGGAGUUCUACAGUCCGACGAUCGCACCAUUGUCUCAGAGUGGAUUGGCUACUGCAAAUGGGAAGCCAGAACCCACUUCUAUUAGUUGAUAGUUUGGGGAACCAUUUUACUUUGGUGGAUUUAAAUUUCUCGUUCUUCAAAGACAACAGAGGAUUGAGCAUCA
B5: chr1:965281:965395:+|3pUTR|ENSG00000187961|unk|total|mutant (ssRNA)
RNA: GGGAGUUCUACAGUCCGACGAUCCCAUCCGUUCACGUCUCUGCAUCCAUUCCUUCAUGUCUUUAUUCCGUUGUUUAUUUAUUCCGUUAUUUAUCUUAUUUAUUGAGGGGUGAGGAGUGCCACGGCUGCCCGUUUACACCUUUACAACAGAGGAUUGAGCAUCA
B6: chr3:62294290:62294391:+|3pUTR|ENSG00000144724|msi1|FALSE|unique (ssRNA)
RNA: GGGAGUUCUACAGUCCGACGAUCAACUAGUCCUCUAAAAAUUCCCUAUUACUCCUAUAGCAAUCUAAUAAAAACUACCUACAUAGUUACUGUUUUCUUUCCUUCUUUGCCAAAUGUUUUAUAAUAAAUCUCUUAAUUACAUACCAACAGAGGAUUGAGCAUCA
B7: chr3:62294290:62294391:+|3pUTR|ENSG00000144724|msi1|total|mutant (ssRNA)
RNA: B6 RNA with U27C, A28C, U57C, A58C, U83C, A84C
B8: chr1:162523450:162523604:+|3pUTR|ENSG00000152332|msi1|total|mutant (ssRNA)
RNA: GGGAGUUCUACAGUCCGACGAUCAGACUAAGUUGUGCCAGAUGUAAAUCAACCCCUCUUUCCGUUUACUUCCGACUUUGUAUCCGCUCAUCUUUUUUGCCGUAAAUCUACCGUUUUAAGGUUUCUCAAGAUGUGGCUCUACCUCAACAGAGGAUUGAGCAUCA
B9: chr10:119167843:119167906:-|3pUTR|ENSG00000165672|msi1_unk|FALSE|overlapping (ssRNA)
RNA: GGGAGUUCUACAGUCCGACGAUCUGCAUGAUCCCUCAUCCCUGAAAUUGAGUUUAUGUAGUCAUUUUACUUAUUUUAUUCAUUAGCUAACUUUGUCUAUGUAUAUUUCUAGAUAUUGAUUAGUGUAAUCGAUUAUAAAGGAUACAACAGAGGAUUGAGCAUCA
B10: chr17:77216858:77216994:+|3pUTR|ENSG00000129657|unk|FALSE|bound_elsewhere (ssRNA)
RNA: GGGAGUUCUACAGUCCGACGAUCUGUUUCUACCUUUAGUACCUUGCCACUCUUUUAAAACGCUGCUGUCAUUUCCCAUUUCUUAGUACUAAUGAUUCUUUGAUUCUCCCUCUAUUAUGUCUUAAUUCACUUUCCUUCCUAAAUCAACAGAGGAUUGAGCAUCA
B11: chr1:162523450:162523604:+|3pUTR|ENSG00000152332|msi1|FALSE|unique (ssRNA)
RNA: B8 RNA with C61U, C62A, C71U, C72A, C83U, C84A, C99U, C100A, C110U, C111A
B12: chr7:107760707:107760808:+|3pUTR|ENSG00000105879|unk|FALSE|unique (ssRNA)
RNA: GGGAGUUCUACAGUCCGACGAUCAAACAUGAAAUAUGUAGUAUGCAGAUAUCAUUUAUUAGAUAGUUUGUAGUGUAUACAUUUAGAACAUACUUCUUUUGACAAAGGGUGAUCUGAUUGCUAAUUUACCAUUUUAUUCUGUCACAACAGAGGAUUGAGCAUCA
B13: chr11:130144177:130144243:+|3pUTR|ENSG00000084234|msi1_unk|total|mutant (ssRNA)
RNA: GGGAGUUCUACAGUCCGACGAUCAUGAGGGUGUCCGCUGCUGCUUUCCUUCGGAAUCCAGUGCUUCCACAGAGAUCCGCCUGCCGCUUAUAUUUGACAUUCUUCACUGUCUGUUGUUUACCUACCGCCGCUUUUUACCGUUCACAACAGAGGAUUGAGCAUCA
B14: chr7:107760707:107760808:+|3pUTR|ENSG00000105879|unk|total|mutant (ssRNA)
RNA: B12 RNA with U38C, A39C, U59C, A60C, U63C, A64C, U70C, A71C, U83C, A84C
B15: chr1:965281:965395:+|3pUTR|ENSG00000187961|unk|FALSE|unique (ssRNA)
RNA: B5 RNA with C67U, C68A, C83U, C84A
B16: chr1:229660051:229660152:+|3pUTR|ENSG00000135763|msi1|FALSE|bound_elsewhere (ssRNA)
RNA: GGGAGUUCUACAGUCCGACGAUCCUCAUUCAUAGUCUCAGUUACCCAGAUAACCUCGGUUGUCACCUUGGAGUAUCUUGUUGUAGUCCCUUUACUAUGUGUAUGUAUAUAGAUGUGCAUAUAAAUAUAUAUAGUAGCUAAAUUCAACAGAGGAUUGAGCAUCA

The binders below were run against MSI1 full-length (mouse, UniProt Q61474 1-362) (assay: nsRBNS (natural sequence RNA bind-n-seq); RBNS binding buffer (assumed for nsRBNS): 25 mM Tris pH 7.5, 150 mM KCl, 3 mM MgCl2, 0.01% Triton X-100, 500 ug/ml BSA, 20 U/ml SUPERase-In, 4 C; UNK is unkempt and MSI1 is Musashi-1; names of the RNAs are library labels; protein concentration not given here; high values mean tight binding).
Chain of MSI1 full-length (Q61474 whole entry): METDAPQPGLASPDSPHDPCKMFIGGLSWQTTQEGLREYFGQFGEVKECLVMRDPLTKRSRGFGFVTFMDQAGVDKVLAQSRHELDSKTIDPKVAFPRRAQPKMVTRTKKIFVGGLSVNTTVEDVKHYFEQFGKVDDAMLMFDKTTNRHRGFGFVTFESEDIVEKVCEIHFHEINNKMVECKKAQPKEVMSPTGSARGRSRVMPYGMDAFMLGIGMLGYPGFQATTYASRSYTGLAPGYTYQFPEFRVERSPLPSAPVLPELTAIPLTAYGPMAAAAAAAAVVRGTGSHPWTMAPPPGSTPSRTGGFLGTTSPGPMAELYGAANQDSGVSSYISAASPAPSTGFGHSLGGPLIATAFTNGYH

Binder | binding signal
B1 | 0.359 enrichment R
B2 | 0.431 enrichment R
B3 | 5.77 enrichment R
B4 | 0.61 enrichment R
B5 | 8.96 enrichment R
B6 | 32 enrichment R
B7 | 8.49 enrichment R
B8 | 0.276 enrichment R
B9 | 1.93 enrichment R
B10 | 6.66 enrichment R
B11 | 19.3 enrichment R
B12 | 56.7 enrichment R
B13 | 0.557 enrichment R
B14 | 0.319 enrichment R
B15 | 64.6 enrichment R
B16 | 3.57 enrichment R
